Compound activity (PubChem)
This excerpt belongs to a sample that is enriched for hits.
HttQ103 aggreg: reduces HttQ103-GFP aggregates in PC12 cells; AID 1688; PC12 HttQ103-GFP aggregates, Acumen cytometry, 40 h; actives 1.1% (n = 220,000); Potency, µM (doses to about 46.1 µM), for inactives: at the top dose activity change, negative = inhibition, usual class: inhibitors; note: potency is the fitted concentration of half-maximal effect; % is set by controls: 0 for no effect and ±100 for the full control effect; nearly all actives have a fitted effect of over 60% in size
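PC12 cells with ecdysone-inducible HTT exon1 Q103-GFP, induced by 100 nM tebufenozide, given compounds in a concentration series. GFP aggregates (1–25 um, 6 SD above background) counted in lysates by laser-scanning cytometry, 488 nm excitation.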
HTT cytoprotect: cytoprotection in Huntington HTT-Q103 PC12 cell model | Potency, µM (series often up to 56.4 µM), inactives show cytoprotection (ATP increase), hits mostly activators | PC12 HTT-Q103 induced, cytoprotection, ATP luminescence, 40 h | actives 0.14% (n = 230,000); note: potency is the fitted concentration of half-maximal effect; % of control where 0% means no effect; nearly all actives have a fitted effect of over 45% in size
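Compounds added alongside 100 nM tebufenozide, which induces toxic Q103 huntingtin exon 1-GFP in stable PC12 cells; surviving cells quantified by luminescent ATP measurement. Medium: phenol red-free DMEM, 5% equine and 5% calf serum.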
PNC inhibitor: blocks assembly of the perinucleolar compartment; PC3M PTB-GFP, PNC prevalence imaging, 16 h; hits give low values; activity change (PNC), negative = inhibition, % at 10 µM; actives 3.1% (n = 140,000);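 active = readout at or below -70, meaning at least 70% loss of cells showing the perinucleolar compartment, a nuclear body marking cancer cells; inconclusive = readout between -30 and a set limit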;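 note: plate controls were DMSO wells for no effect and camptothecin positive control wells for full effect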
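Compounds are pinned in duplicate onto adhered PC3M cells stably expressing GFP-tagged PTB and incubated 16 h at 37 C. Cells are then fixed, nuclei stained with Hoechst, and PNC-positive cells counted.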
Numbers without * were called inactive; u = inconclusive; x = no result shown; [ ] = dose if it differs, or a comment. Unless noted, calls come from the whole dose curve; as a rule, active = well fitted curve in the direction sought with a large enough effect; inconclusive = small, poorly fitted or top-dose-only effect, or another doubt; inactive = no such curve, though single readings can be large; an effect the other way counts as inactive or inconclusive.

SMILES | HttQ103 aggreg | HTT cytoprotect | PNC inhibitor
c1cnc2ccc(C(c3nnnn3C3CCCC3)N3CCSCC3)cc2c1 (configuration not stated) | -11% | 2%[10 µM] | -119*
CCN1CCN(CCNC(=O)C2CCN(Cc3nc(-c4ccc(Cl)cc4)oc3C)CC2)CC1 | 29% | -8% | 6
COc1ccccc1CNC(=O)CCCc1ccccc1 | -4% | 37%[0.074 µM] | u
CC1(C)C2CC=C(/C=N/NC(=O)c3ccccc3Br)C1C2 (configuration not stated) | -5% | -5%[10 µM] | -21
O=C(Nc1cc(S(=O)(=O)N2CCOCC2)ccc1N1CCCC1)C1COc2ccccc2O1 (configuration not stated) | 18%[9.22 µM] | -1%[10 µM] | x
COc1ccccc1Cn1c(=O)c2ccccc2n2c(Sc3ncnc4sccc34)nnc12 | u | 1.6µM* | 20
CC(C)(C)n1ncc2c(=O)n(CC(=O)N3CCCCCC3)cnc21 | 8% | -5% | -26
O=C(OCC(=O)N1CCCCCC1)c1ccc(Cl)c(S(=O)(=O)N2CCCC2)c1 | 18% | -24% | x
Cc1ccc(S(=O)(=O)Nc2ccc(C(=O)OCC(=O)N(CCC#N)c3ccccc3)cc2)cc1C | -12% | 12%[10 µM] | -87*
COc1ccc(/C=N/NC(=O)CSc2nnc(C)n2-c2ccccc2)c(OC)c1OC | -12% | 4% | u
Nc1ncnc2c1ncn2[C@@H]1O[C@H](C(=O)NC2CC2)[C@@H](O)[C@H]1O | x | 14% | x
CCOC(=O)Cc1nnc(NC(=O)C(CC)Sc2nncn2C)s1 (configuration not stated) | -3% | 0%[10 µM] | -85*
Cc1[nH]cnc1CSCc1ccc(F)cc1 | -3% | -5%[10 µM] | u
O=C(c1ccc(CSc2ccccc2)cc1)N1CCN(c2ccccc2)CC1 | -1% | x | x
Cc1cc(=O)oc2cc(O)cc(O)c12 | x | -2% | x
Cc1ccc(S(=O)(=O)NC2CCCCC2)cc1 | x | 0% | x
CC(=O)c1cccc(NC(=O)c2ccc(NS(=O)(=O)c3c(C)noc3C)cc2)c1 | 18% | -20% | -17
CNC(=S)NNC(=O)c1sccc1OCc1ccc(Cl)cc1Cl | 9% | -13% | 21
Cc1nc(NC(=O)c2ccccc2)sc1-c1csc(Nc2ccc(Cl)cc2)n1 | 1% | -48% | u
COC(=O)COc1cccc(NS(=O)(=O)c2ccc(NC(C)=O)cc2)c1 | -2% | 7% | -88*
Cn1cccc1Cc1nnc(SCC(=O)N2CCc3ccccc32)n1CCc1ccccc1 | -16% | 5% | u
Cc1nc2ccccc2c(=O)n1/N=C/c1ccc2ccccc2c1O | 1%[9.22 µM] | 18%[10 µM] | x
O=C(NNC(=O)c1ccccc1[N+](=O)[O-])c1ccccc1[N+](=O)[O-] | 16% | -20% | x
COc1cccc2c(=O)n(CC(=O)N3CCC(C)CC3)ccc12 | 0% | -18%[10 µM] | u
Cc1ccc(S(=O)(=O)NC2CCC(C(=O)O)CC2)cc1 (configuration not stated) | -6% | 8% | -103*
SMILES | HttQ103 aggreg | HTT cytoprotect | PNC inhibitor
O=C(C1CCCN(S(=O)(=O)c2cnc[nH]2)C1)N1CCN(c2ccc(Cl)cc2)CC1 (configuration not stated) | u | -8% | -24
Clc1cccc(NCc2nnc(SCc3ccc(Cl)cc3Cl)o2)c1 | u | 0%[1.9 µM] | -119*
COc1ccc(-c2nnc(SCC(=O)N3c4ccccc4Sc4ccccc43)o2)cc1 | -3% | 28%[10 µM] | -100*
OCCNc1nc(Nc2ccc(Br)cc2)nc2ccccc12 | u | -79% | x
CC(=O)Nc1ccn(-c2ccccc2)n1 | u | -2%[10 µM] | -119*
CC(=O)Nc1ccc2c(c1)N(C(=O)CN(C)C)c1ccccc1CC2 | 18% | 17% | 19
CCN(CC)c1ccc2cc(C(N)=O)c(=O)oc2c1 | 25% | -2%[10 µM] | -105*
COc1cccc(C(=O)CN2CCC(NC(=O)NC3CCCCC3)CC2)c1 | -14% | 5% | 40
COc1ccccc1Nc1nc2nonc2[nH]c1=O | -8%[9.22 µM] | 14%[10 µM] | x
COc1cccc(-c2csc(N3CCN(C(=O)Nc4ccc(F)cc4)CC3)n2)c1 | u | 18%[10 µM] | 20
Cc1noc(C)c1COC(=O)[C@H](C)NS(=O)(=O)c1ccc(Cl)c(Cl)c1 | -10% | -21% | 33
COc1ccc(CN(C(=O)c2snc(C(N)=O)c2N)C(C(=O)NC(C)(C)C)c2ccco2)cc1 (configuration not stated) | 11%[9.22 µM] | -19% | -101*
c1ccc(-c2ccccc2-c2nc(-c3cccnc3)no2)cc1 | 14% | -3% | -101*
CC(C)Cn1c(N)c(C(=O)COC(=O)c2ccc(O)cc2)c(=O)n(C)c1=O | 25% | x | x
NS(=O)(=O)c1cccc(NC(=O)CSc2ncnc3ccccc23)c1 | -2%[9.22 µM] | 1%[10 µM] | x
O=C(Nc1ccc(NC(=O)C2CCCCC2)nc1)c1ccccn1 | 3%[9.22 µM] | -7%[10 µM] | x
